FXN GAA850 act: FXN promoter activators, primary screen, cell-based, luciferase luminescence, HEK293 lucGAA850 | HEK293 lucGAA850 FXN promoter luciferase reporter, 24 h; percent of 10 µM SAHA response | activation, % at 6 µM | hit rate 0.56% among 360,000;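 active = activation above the average of all compounds screened plus 3 SD, cutoff fixed separately per campaign, cut at about 7.5% in these data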
HSF1 inhib: HSF1 inhibitors in luciferase reporter cells, primary screen, cell-based, NIH3T3, luminescence | NIH3T3-HGL HSE-luciferase, MG132-induced, luminescence 8 h; active compounds read low | activity change, negative = inhibition, % at 7.5 µM (by protocol) | hit rate 0.77% among 300,000;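 active = more than half of replicate wells show activity change below -50%, luminescence cut by over half; inconclusive = some wells, but at most half, below -50%; inactive = no replicate well below -50%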;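 also: luciferase reports HSF-1 transcriptional activity via heat shock element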
AHR act: AHR activators, primary screen, cell-based, luminescence, luciferase reporter, human; activation, % at 5 µM; hit rate 2.5% among 320,000; Aryl hydrocarbon receptor (Homo sapiens), P35869; AHR-responsive luciferase reporter cells; in the data active = activation above about 47%
Target sequence (P35869 whole entry, looked up): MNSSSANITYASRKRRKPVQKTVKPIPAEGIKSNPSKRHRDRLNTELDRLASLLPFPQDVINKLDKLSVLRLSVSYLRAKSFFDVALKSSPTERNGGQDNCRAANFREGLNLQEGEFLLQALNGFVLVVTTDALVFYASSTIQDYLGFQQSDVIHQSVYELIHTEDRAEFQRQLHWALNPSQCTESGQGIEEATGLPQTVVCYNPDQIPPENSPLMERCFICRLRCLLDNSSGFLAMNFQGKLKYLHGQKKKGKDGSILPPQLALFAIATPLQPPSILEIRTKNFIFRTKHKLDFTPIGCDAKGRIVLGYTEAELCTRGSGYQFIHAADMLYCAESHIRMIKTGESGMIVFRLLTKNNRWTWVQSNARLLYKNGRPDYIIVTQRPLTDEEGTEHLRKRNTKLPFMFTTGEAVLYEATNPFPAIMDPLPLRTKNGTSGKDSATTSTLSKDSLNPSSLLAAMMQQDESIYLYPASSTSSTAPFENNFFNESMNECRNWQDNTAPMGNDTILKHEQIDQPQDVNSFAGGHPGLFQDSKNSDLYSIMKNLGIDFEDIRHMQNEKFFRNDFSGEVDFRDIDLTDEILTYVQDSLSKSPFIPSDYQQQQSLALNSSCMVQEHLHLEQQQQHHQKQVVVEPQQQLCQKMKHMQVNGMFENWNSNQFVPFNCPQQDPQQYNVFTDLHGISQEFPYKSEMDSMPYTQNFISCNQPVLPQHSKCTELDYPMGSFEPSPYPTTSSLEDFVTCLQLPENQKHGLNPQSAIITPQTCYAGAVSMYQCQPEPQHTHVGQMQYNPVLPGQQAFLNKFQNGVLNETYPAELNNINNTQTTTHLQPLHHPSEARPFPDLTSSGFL
HSF1 activator: HSF-1 activators, primary screen, NIH3T3-HGL cells, MG132 stress, luminescence, single point | NIH3T3-HGL HSF-1 luciferase reporter, 8 h; 100% = twice DMSO control signal | activation, % at 9 µM | hit rate 1.7% among 300,000;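 active = mean replicate activation of at least 50% with a set share of replicates each reaching 50%; inconclusive = only one of those two conditions met; inactive = mean below 50% and too few replicates reaching it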
Large screens that a line does not name were inactive. This is a sample that favours compounds with a hit; in the whole collection about 4.6% have one here.

O=C(O)CN(c1ccccc1)C1SC(=O)NC1=O (configuration not stated)	none
Cc1ccc(OCCOC(=O)CCc2nc3ccccc3c(=O)[nH]2)cc1	none
CCC1CCCCN1S(=O)(=O)c1ccc(NC(=O)c2nc(S(C)(=O)=O)ncc2Cl)cc1 (configuration not stated)	HSF1 inhib -84
CCOC(=O)c1cc2c(=O)n3cccc(C)c3nc2n(CCOC)c1=NC(C)=O	HSF1 inhib -63
CCC1Nc2ncnc(N3CCOCC3)c2N(Cc2ccccc2)C1=O (configuration not stated)	none
CCOc1ccc(NC(=O)CN2CC(c3ccccc3)CC2=O)cc1 (configuration not stated)	none
COC(C(=O)Nc1ccc(S(=O)(=O)Nc2cccc3ccccc23)cc1)c1ccccc1 (configuration not stated)	HSF1 activator 55
Cc1nc(-c2ccc(Cl)cc2)sc1C1(C)CC(c2ccc(Cl)cc2)=NO1 (configuration not stated)	HSF1 inhib -63.2
O=C(NCCO)NC(=S)c1ccccc1	none
COc1ccc(CN(C(C)=O)c2ccccc2C(=O)O)cc1	none
O=C1CC(N(O)C2CC(=O)N(Cc3ccccc3)C2=O)C(=O)N1Cc1ccccc1 (configuration not stated)	HSF1 activator 57
CC1=NNC(=O)/C1=C\c1cn(-c2ccccc2)nc1-c1ccc(F)cc1	HSF1 activator 146 (no result: AHR act)
COc1ccccc1NS(=O)(=O)c1cc([N+](=O)[O-])ccc1N/N=C/c1c[nH]c2ccccc12	none
Cc1c(C(=O)OCC(=O)NCc2ccc3c(c2)OCO3)cccc1[N+](=O)[O-]	HSF1 activator 60
COc1cccc(-c2c(NC(=O)c3ccco3)oc3ccccc3c2=O)c1	none
COc1ccc(CCNc2ncnc3sccc23)cc1OC	none
O=C(Nc1ccc(O)cc1C(=O)O)c1cccs1	none
CCC(=O)OCCNc1cc(Sc2nccn2C)c2nonc2c1[N+](=O)[O-]	HSF1 activator 437
CCCNC(=O)c1cccc(COCC(F)(F)F)c1	HSF1 inhib -63.1
O=C(O)c1ccc(N=Nc2c(O)[nH]c3cc(Cl)ccc23)cc1	FXN GAA850 act 9.8
COc1ccc(-c2nnc(SCc3ccccc3F)o2)cc1	HSF1 activator 54
Cc1sc2nc(CN(C(=O)NC3CCCCC3)C3CCCC3)[nH]c(=O)c2c1C	none
COc1ccc(NC(=O)c2c(N)no[n+]2[O-])c(OC)c1	AHR act 61
O=C(NN1C(=O)/C(=C\c2ccc(O)c([N+](=O)[O-])c2)SC1=S)c1ccccc1Cl	none
CCc1nnc(NC(=O)c2oc3ccccc3c2COC(C)C)s1	AHR act 74.4 (no result: HSF1 inhib, HSF1 activator)
CCCOP(=O)(OCCC)C(Nc1ccc(C(C)C)cc1)c1ccc([N+](=O)[O-])cc1 (configuration not stated)	AHR act 60
CCOc1ccc2nc(NC3=NC(C)(C)C=C(C)N3)nc(C)c2c1	none
CCOC(=O)c1c(NC(=O)c2ccco2)n(C2CCCCC2)c2nc3ccccc3nc12	HSF1 activator 78
COc1ccccc1C(=O)Nc1nc(-c2cccs2)c(NC(C)=O)s1	AHR act 72
CCOC(=O)c1sc(Nc2nc3ccc(OC)cc3s2)cc1C	none
CC1Cc2nc(SCC(=O)Nc3nc4ccccc4s3)n(C)c(=O)c2S1 (configuration not stated)	AHR act 60.3
CC(C)C(NC(=O)c1ccc([N+](=O)[O-])cc1Cl)C(=O)N1CCCC1 (configuration not stated)	none
CCCCOc1ccc(CSCCN=C(N)N)cc1	none (no result: AHR act)
O=C(c1ccc(Cl)nc1)c1cccs1	AHR act 54 (no result: FXN GAA850 act, HSF1 activator)
O=c1c2c3c(sc2[nH]c(=S)n1Cc1ccco1)CCC3	HSF1 activator 94
CCOc1ccc(S(=O)(=O)Nc2ccccc2C(=O)N/N=C/c2c(OC)ccc3ccccc23)cc1	none
C/C(=N\NC(=O)c1cc([N+](=O)[O-])cc([N+](=O)[O-])c1)c1ccco1	none
COc1cc(/C=C/c2noc(-c3ccccc3O)n2)ccc1OC(C)=O	HSF1 activator 54
COc1ccccc1CN(C(=O)CCl)C(C(=O)NC1CCCCC1)c1ccncc1 (configuration not stated)	none (no result: HSF1 inhib, HSF1 activator)
CC(C)(C)Nc1ncnc2sc(-c3ccccc3)cc12	none
O=C(COC(=O)c1cccs1)c1ccc2c(c1)OCCO2	HSF1 inhib -52
COc1cc(NC(=O)CN2C(=O)CN(C)C2=O)c(C)cc1[N+](=O)[O-]	none
COC(=O)c1sc(N)c(C(=O)OC)c1Cn1ncc(Cl)c(Cl)c1=O	HSF1 activator 61
O=C(CC1Nc2ccccc2NC1=O)NCc1cccnc1 (configuration not stated)	AHR act 49
CC1(C)Cc2c(sc3[nH]c(=S)n(Cc4ccco4)c(=O)c23)CO1	none
CCCCOc1ccc(OC(=O)c2cccnc2)cc1	none
O=C(CSc1nnc(-c2ccc(Br)o2)n1Cc1ccccc1)c1ccccc1F	HSF1 activator 72
Cc1ccc(NS(=O)(=O)c2ccc3[nH]c(=O)[nH]c3c2)c(C)c1	none
N/C(=N\OC(=O)C1CCCCC1)c1ccc(Br)cc1	HSF1 activator 57.3
CCOC(=O)CSc1ccc(C(=O)Nc2ccc(OC)cc2)cn1	AHR act 57
O=C1COc2ccc(C(=O)/C=C/c3ccccc3)cc2N1	HSF1 activator 53.4
CCn1nc(C)c(/C=N\NC(=O)c2cccc(OC)c2)c1C	AHR act 49.3
Cn1nc(-c2ccc(Cl)cc2)c2cc(C(=O)NCCCN3CCCC3)sc21	AHR act 54
Cc1c(C(=O)O)cccc1-c1ccc(/C=N/Nc2ccc(Br)cc2)o1	AHR act 134
CCOC(=O)C1=NNC(C(=O)c2ccc(OC)cc2)C1c1ccccc1 (configuration not stated)	none
C=CCn1c(SCC(=O)Nc2ccc3c(c2)OCO3)nnc1-c1ccccc1OC	none
NS(=O)(=O)c1ccc(N/N=C/c2cn(-c3ccccc3)nc2-c2ccccc2)c([N+](=O)[O-])c1	none
Cc1ccccc1/[N+]([O-])=C/c1cccs1	HSF1 activator 94.7
Cc1ccc(-c2nc(C#N)c(NCC3CCCO3)o2)cc1 (configuration not stated)	AHR act 63
Cn1c(CCCOc2ccc(Cl)cc2Cl)nnc1SCC(=O)Nc1cccc(F)c1	HSF1 activator 54
O=C(c1cccs1)N(C(=O)c1cccs1)c1ccc(Br)cn1	none
COc1ccccc1NC(=O)c1ccc(NC(=O)CN2CCCC2)cc1	AHR act 53
Cc1ccc(S(=O)(=O)N(C)C)cc1NC(=O)COC(=O)c1ccc2c(c1)NC(=O)CS2	none
CN(C)c1ccc(C(=O)/C=C/c2ccccc2)cc1	HSF1 activator 74
CCOC(=O)C1CCN(c2c(NCCN(CC)c3ccccc3)c(=O)c2=O)CC1	none
O=C(Nc1ccc(S(=O)(=O)N2CCOCC2)cc1)c1ccc([N+](=O)[O-])o1	HSF1 activator 123

Source: PubChem
